Test results as given in paper PMC7862700, “An all-to-all approach to the identification of sequence-specific readers for epigenetic DNA modifications on cytosine”.

Assays:
Assay in all cases: DAPPL (digital affinity profiling via proximity ligation, sequencing); 10 mM Tris-HCl pH 7.5, 50 mM NaCl, 1 mM DTT, 4% glycerol, room temperature, 30 min; GST-TFs on glutathione beads, 16-mer random dsDNA library, 0.1% formaldehyde crosslink after washing; high values mean tight binding
[1] = biological target: T1, FEV (Homo sapiens, UniProt Q99581 1-238); settings: protein: recombinant; tags: N-terminal GST; dsDNA, one strand shown
T1 sequence: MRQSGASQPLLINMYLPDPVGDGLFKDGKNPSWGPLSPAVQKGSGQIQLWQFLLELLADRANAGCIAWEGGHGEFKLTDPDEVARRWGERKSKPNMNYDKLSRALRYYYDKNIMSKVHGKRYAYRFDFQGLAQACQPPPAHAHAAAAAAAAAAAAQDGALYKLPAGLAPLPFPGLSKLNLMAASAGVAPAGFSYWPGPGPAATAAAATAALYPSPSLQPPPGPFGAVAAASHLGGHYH
Outline: (§1)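 Binding signal is given per hexamer as its read frequency for a factor divided by its frequency in the tag-only sample. GST-fused human transcription factors were expressed in yeast, captured on glutathione beads, barcoded with DNA and pooled with that sample, then incubated with 200 nmole of a 16-mer random double-stranded DNA library in Tris/NaCl/DTT/glycerol buffer for 30 min at room temperature. The pools were then washed, crosslinked, proximity-ligated, amplified by PCR and sequenced on an Illumina NextSeq500.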

[2] = biological target: ETV5 (Homo sapiens, UniProt P41161 1-510); settings: protein: recombinant; tags: N-terminal GST; dsDNA, one strand shown
Chain of ETV5 (P41161 whole entry): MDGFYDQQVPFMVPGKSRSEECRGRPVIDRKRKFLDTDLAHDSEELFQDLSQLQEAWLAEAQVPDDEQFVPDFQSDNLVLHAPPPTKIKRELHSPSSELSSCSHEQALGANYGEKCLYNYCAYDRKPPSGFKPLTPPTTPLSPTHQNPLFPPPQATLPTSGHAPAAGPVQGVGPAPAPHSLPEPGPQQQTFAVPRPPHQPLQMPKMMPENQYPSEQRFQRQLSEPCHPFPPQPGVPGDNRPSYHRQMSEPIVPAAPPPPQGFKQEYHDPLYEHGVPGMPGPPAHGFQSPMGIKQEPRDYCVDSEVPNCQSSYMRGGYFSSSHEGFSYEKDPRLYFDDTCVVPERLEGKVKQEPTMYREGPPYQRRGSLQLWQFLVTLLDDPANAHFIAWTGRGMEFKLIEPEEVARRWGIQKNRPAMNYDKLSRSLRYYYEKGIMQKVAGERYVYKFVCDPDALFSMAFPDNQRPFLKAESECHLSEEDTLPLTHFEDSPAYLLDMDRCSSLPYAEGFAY
Outline: as §1

[3] = biological target: HSF1 (Homo sapiens, UniProt Q00613 1-529); settings: protein: recombinant; tags: N-terminal GST; chain copies: 3; dsDNA, one strand shown
Chain of HSF1 (Q00613 whole entry): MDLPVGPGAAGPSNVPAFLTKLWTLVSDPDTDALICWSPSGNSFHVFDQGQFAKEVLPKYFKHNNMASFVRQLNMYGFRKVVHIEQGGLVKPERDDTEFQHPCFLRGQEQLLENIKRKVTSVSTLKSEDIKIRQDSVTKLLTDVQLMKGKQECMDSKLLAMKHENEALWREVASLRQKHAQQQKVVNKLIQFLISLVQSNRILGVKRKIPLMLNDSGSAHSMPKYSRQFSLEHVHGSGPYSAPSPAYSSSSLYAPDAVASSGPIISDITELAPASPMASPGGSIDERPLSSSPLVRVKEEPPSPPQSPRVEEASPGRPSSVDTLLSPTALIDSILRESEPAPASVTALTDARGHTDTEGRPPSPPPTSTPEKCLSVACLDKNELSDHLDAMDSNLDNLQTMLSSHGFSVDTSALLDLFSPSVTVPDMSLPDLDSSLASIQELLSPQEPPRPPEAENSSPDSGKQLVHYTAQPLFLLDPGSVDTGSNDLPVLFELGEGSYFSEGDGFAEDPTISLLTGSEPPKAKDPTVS
Outline: as §1

[4] = biological target: T2, SPIC (Homo sapiens, UniProt Q8N5J4 1-248); settings: protein: recombinant; tags: N-terminal GST; dsDNA, one strand shown
T2 sequence: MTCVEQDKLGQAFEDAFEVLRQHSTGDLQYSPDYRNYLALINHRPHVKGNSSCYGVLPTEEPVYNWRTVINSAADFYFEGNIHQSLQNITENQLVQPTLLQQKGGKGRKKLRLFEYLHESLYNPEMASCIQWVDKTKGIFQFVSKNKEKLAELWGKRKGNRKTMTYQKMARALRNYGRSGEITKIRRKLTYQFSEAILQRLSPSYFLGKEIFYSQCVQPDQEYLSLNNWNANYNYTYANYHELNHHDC
Outline: as §1

[5] = biological target: ELF4 (Homo sapiens, UniProt Q99607 1-663); settings: protein: recombinant; tags: N-terminal GST; dsDNA, one strand shown
Chain of ELF4 (Q99607 whole entry): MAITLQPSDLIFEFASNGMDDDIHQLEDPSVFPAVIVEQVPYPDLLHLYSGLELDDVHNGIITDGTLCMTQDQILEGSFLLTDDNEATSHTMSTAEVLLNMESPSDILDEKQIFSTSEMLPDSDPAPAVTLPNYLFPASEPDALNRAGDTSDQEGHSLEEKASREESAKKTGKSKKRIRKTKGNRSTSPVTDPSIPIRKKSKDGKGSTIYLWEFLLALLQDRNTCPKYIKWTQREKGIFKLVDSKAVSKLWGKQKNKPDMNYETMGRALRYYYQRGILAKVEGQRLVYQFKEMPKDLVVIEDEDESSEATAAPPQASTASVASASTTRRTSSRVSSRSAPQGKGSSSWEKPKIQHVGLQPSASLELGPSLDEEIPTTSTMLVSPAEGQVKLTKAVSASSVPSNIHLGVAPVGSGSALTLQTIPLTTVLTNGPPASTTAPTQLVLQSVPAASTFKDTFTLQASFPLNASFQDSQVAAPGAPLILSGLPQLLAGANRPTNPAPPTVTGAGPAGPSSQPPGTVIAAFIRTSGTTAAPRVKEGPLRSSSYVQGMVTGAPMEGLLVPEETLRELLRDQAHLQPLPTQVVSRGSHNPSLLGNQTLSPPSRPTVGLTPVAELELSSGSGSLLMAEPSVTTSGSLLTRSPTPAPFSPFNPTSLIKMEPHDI
Outline: as §1

[6] = biological target: T3, ELK4 (Homo sapiens, UniProt P28324-2 1-405); settings: protein: recombinant; tags: N-terminal GST; dsDNA, one strand shown
T3 sequence: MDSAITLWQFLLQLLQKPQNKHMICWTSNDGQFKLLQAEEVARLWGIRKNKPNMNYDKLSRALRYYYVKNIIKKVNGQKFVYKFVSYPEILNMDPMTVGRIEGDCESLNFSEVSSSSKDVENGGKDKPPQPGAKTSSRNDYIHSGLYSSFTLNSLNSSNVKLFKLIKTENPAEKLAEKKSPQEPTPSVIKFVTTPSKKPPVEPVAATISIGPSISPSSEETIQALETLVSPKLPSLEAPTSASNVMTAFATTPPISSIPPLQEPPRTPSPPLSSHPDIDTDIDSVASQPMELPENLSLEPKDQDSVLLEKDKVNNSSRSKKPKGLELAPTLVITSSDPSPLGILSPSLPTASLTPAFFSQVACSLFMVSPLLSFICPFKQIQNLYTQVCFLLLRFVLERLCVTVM
Outline: as §1

[7] = biological target: T4, ETV2 (Homo sapiens, UniProt O00321 1-342); settings: protein: recombinant; tags: N-terminal GST; dsDNA, one strand shown
T4 sequence: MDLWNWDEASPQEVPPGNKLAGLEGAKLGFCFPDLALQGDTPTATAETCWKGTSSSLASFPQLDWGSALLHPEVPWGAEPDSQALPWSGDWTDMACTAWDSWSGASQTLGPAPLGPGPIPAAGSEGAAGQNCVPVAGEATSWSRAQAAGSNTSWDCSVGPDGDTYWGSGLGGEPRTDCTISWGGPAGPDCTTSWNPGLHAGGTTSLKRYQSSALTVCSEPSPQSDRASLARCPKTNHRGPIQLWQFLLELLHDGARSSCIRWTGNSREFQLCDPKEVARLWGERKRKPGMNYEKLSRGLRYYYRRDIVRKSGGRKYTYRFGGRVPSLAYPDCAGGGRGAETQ
Outline: as §1

[8] = biological target: T5, ELF3 (Homo sapiens, UniProt P78545 1-371); settings: protein: recombinant; tags: N-terminal GST; dsDNA, one strand shown
T5 sequence: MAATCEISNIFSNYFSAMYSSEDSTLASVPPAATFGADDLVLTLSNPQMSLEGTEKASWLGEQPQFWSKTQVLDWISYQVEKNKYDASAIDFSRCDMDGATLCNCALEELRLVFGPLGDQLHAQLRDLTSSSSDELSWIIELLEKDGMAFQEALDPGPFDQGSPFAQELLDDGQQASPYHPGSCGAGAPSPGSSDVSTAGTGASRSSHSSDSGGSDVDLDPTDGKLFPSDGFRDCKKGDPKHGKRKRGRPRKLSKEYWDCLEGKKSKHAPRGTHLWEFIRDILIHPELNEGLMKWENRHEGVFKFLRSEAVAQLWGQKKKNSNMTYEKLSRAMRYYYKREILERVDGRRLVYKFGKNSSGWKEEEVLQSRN
Outline: as §1

[9] = biological target: CRX (Homo sapiens, UniProt O43186 1-299); settings: protein: recombinant; tags: N-terminal GST; dsDNA, one strand shown
Chain of CRX (O43186 whole entry): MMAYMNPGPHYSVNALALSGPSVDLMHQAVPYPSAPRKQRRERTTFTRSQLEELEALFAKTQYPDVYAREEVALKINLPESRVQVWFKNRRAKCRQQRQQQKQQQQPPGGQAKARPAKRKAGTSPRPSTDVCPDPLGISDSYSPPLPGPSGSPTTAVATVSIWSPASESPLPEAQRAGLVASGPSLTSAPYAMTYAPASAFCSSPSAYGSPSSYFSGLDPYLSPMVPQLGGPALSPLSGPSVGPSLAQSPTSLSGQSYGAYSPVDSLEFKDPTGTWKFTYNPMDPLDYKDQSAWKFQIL
Outline: as §1

[10] = biological target: ETV1 (Homo sapiens, UniProt P50549 1-477); settings: protein: recombinant; tags: N-terminal GST; dsDNA, one strand shown
Chain of ETV1 (P50549 whole entry): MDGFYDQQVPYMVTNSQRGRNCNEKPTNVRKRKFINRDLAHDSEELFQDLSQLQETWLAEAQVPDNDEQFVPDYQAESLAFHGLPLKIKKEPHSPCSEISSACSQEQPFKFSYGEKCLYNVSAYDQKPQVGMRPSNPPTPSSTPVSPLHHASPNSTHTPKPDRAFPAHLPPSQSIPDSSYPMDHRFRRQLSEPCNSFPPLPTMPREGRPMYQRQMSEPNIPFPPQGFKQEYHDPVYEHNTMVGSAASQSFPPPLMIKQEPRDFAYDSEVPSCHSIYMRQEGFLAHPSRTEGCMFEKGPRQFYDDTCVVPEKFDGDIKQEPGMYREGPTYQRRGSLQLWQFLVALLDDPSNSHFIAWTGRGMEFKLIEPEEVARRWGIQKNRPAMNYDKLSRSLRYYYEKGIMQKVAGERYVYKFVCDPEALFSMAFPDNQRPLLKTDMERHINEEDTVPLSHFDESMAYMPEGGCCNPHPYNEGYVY
Outline: as §1

[11] = biological target: T6, ERF (Homo sapiens, UniProt P50548 1-548); settings: protein: recombinant; tags: N-terminal GST; dsDNA, one strand shown
T6 sequence: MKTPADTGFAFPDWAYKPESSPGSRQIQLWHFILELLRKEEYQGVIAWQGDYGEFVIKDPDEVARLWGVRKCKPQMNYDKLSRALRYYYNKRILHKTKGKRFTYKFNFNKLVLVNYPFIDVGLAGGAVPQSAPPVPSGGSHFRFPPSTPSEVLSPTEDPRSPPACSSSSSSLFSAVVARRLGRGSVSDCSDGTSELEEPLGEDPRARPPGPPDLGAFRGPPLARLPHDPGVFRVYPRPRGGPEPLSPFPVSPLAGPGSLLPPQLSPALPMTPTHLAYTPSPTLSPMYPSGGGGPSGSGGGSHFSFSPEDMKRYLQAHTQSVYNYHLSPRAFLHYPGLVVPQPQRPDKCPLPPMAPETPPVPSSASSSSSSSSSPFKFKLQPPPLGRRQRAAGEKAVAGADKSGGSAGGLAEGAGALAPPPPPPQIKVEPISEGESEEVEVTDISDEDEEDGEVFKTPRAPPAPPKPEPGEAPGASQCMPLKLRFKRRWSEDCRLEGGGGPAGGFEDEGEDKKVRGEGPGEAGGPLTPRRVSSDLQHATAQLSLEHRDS
Outline: as §1

[12] = biological target: T7, ETV3L (Homo sapiens, UniProt Q6ZN32 1-361); settings: protein: recombinant; tags: N-terminal GST; dsDNA, one strand shown
T7 sequence: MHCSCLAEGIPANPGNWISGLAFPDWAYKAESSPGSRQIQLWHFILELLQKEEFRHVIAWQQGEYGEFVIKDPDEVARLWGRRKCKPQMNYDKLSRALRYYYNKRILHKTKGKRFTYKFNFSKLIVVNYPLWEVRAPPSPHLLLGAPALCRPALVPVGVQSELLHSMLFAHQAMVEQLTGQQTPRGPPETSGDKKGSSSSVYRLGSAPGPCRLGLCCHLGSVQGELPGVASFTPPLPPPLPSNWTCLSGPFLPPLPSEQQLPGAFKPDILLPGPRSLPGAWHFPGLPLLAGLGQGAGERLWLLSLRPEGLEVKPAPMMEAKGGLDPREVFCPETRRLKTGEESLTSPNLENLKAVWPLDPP
Outline: as §1

[13] = biological target: T8, ETS2 (Homo sapiens, UniProt P15036 1-469); settings: protein: recombinant; tags: N-terminal GST; dsDNA, one strand shown
T8 sequence: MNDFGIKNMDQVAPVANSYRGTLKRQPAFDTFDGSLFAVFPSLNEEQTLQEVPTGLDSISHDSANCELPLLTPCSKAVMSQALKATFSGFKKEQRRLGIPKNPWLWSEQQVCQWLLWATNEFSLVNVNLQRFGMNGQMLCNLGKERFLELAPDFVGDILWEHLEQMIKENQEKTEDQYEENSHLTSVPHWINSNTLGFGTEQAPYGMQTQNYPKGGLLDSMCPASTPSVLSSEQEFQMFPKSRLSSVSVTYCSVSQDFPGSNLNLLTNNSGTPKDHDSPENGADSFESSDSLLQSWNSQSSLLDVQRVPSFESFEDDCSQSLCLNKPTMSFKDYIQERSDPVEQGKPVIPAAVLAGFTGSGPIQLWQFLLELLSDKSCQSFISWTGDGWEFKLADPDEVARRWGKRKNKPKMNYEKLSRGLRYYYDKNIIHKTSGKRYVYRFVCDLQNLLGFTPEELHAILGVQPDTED
Outline: as §1

[14] = biological target: T9, SPDEF (Homo sapiens, UniProt O95238 1-335); settings: protein: recombinant; tags: N-terminal GST; dsDNA, one strand shown
T9 sequence: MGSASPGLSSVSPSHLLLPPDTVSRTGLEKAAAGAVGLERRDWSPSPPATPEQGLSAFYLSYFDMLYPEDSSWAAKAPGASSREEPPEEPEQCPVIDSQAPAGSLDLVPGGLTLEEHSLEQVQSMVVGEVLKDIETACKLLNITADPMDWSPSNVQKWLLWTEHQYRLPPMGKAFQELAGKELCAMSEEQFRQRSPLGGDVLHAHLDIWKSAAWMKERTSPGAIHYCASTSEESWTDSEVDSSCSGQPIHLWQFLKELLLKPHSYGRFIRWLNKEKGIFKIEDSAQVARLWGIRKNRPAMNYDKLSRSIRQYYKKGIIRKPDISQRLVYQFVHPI
Outline: as §1

[15] = biological target: T10, ETV7 (Homo sapiens, UniProt Q9Y603 1-341); settings: protein: recombinant; tags: N-terminal GST; dsDNA, one strand shown
T10 sequence: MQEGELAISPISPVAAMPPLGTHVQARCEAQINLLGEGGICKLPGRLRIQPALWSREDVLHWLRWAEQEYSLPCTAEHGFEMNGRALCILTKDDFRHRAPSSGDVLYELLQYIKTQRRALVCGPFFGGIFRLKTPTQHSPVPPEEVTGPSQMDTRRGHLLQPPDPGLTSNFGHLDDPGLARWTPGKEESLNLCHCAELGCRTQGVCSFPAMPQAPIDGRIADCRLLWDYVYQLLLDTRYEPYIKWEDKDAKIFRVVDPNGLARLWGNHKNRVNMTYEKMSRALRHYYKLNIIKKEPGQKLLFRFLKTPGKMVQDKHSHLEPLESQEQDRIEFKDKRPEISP
Outline: as §1

[16] = biological target: T11, ELF5 (Homo sapiens, UniProt Q9UKW6-2 1-255); settings: protein: recombinant; tags: N-terminal GST; dsDNA, one strand shown
T11 sequence: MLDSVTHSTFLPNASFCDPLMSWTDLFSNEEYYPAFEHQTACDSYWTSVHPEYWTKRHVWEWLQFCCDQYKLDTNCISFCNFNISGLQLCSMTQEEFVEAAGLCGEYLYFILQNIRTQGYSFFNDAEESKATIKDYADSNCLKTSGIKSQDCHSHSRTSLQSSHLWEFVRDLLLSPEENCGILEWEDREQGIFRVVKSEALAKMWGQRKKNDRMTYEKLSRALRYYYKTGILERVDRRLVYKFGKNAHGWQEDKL
Outline: as §1

[17] = biological target: T12, ETV3 (Homo sapiens, UniProt P41162-2 1-143); settings: protein: recombinant; tags: N-terminal GST; dsDNA, one strand shown
T12 sequence: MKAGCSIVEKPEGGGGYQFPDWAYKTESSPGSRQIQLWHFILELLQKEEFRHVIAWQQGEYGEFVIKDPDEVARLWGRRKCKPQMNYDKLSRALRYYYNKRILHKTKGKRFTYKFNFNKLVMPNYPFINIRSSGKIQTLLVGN
Outline: as §1

[18] = biological target: ETV6 (Homo sapiens, UniProt P41212 1-452); settings: protein: recombinant; tags: N-terminal GST; dsDNA, one strand shown
Chain of ETV6 (P41212 whole entry): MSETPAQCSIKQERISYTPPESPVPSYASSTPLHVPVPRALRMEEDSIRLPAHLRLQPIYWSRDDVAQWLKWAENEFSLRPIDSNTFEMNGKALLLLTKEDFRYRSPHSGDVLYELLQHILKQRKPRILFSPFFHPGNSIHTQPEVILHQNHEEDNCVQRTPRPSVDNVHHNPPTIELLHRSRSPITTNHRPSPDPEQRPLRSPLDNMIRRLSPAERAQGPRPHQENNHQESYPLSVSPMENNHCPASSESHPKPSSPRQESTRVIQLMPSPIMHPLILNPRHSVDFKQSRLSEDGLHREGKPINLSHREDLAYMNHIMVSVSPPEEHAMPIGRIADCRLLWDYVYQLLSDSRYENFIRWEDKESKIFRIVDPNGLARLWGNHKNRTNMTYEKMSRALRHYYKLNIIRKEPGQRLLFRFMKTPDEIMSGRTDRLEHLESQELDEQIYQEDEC
Outline: as §1

AATATA
binding signal [1]: 1.3 fold enrichment (6-mer frequency, TF over GST control)
binding signal [2]: 1.33 fold enrichment (6-mer frequency, TF over GST control)
binding signal [3]: 1.38 fold enrichment (6-mer frequency, TF over GST control)
binding signal [4]: 1.29 fold enrichment (6-mer frequency, TF over GST control)
binding signal [5]: 1.3 fold enrichment (6-mer frequency, TF over GST control)
binding signal [6]: 1.39 fold enrichment (6-mer frequency, TF over GST control)
binding signal [7]: 1.35 fold enrichment (6-mer frequency, TF over GST control)
binding signal [8]: 1.5 fold enrichment (6-mer frequency, TF over GST control)
binding signal [9]: 1.62 fold enrichment (6-mer frequency, TF over GST control)
binding signal [10]: 1.39 fold enrichment (6-mer frequency, TF over GST control)
binding signal [11]: 1.39 fold enrichment (6-mer frequency, TF over GST control)
binding signal [12]: 1.31 fold enrichment (6-mer frequency, TF over GST control)
binding signal [13]: 1.34 fold enrichment (6-mer frequency, TF over GST control)
binding signal [14]: 1.23 fold enrichment (6-mer frequency, TF over GST control)
binding signal [15]: 1.36 fold enrichment (6-mer frequency, TF over GST control)
binding signal [16]: 1.33 fold enrichment (6-mer frequency, TF over GST control)
binding signal [17]: 1.35 fold enrichment (6-mer frequency, TF over GST control)
binding signal [18]: 1.36 fold enrichment (6-mer frequency, TF over GST control)
